Compound activity deposited in PubChem by National Center for Advancing Translational Sciences (NCATS).
LDHA block: LDHA (human) enzyme inhibition | P00338 | purified LDHA, NADH/diaphorase-resazurin fluorescence; stronger effect = lower value | activity change, % (values are at about 110 or 230 µM) | 0.15% of 480,000 active | AID 1347041; in the data active means activity change below about -30%; inconclusive means mostly about -25% to -30%;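 further: plate controls were DMSO wells for no effect and wells without enzyme for full effect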
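Remaining NADH was detected by diaphorase (0.133 mg/mL) converting 37 µM resazurin to fluorescent resorufin, read at 0 and 20 minutes. The preceding 5-minute room-temperature reaction used 2 nM LDHA, 0.2 mM sodium pyruvate and 0.06 mM NADH at pH 7.4.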
FUS suppressor: rescues growth of FUS-expressing yeast; S. cerevisiae FUS-expressing, growth rescue, OD600, 24 h; Potency, µM (doses to about 76.6 µM), actives largely listed as activators; 0.24% of 390,000 active; AID 1347120;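 further: potency means the concentration at half of the fitted maximal effect; plate controls were DMSO vehicle for no effect and reference control for full effect; nearly all actives have a fitted effect of over 55% in size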
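Quantitative HTS measuring growth restoration of FUS-toxic yeast. Galactose-induced cells (OD 0.005) were exposed 24hr at 30C to compounds at several concentrations, then absorbance at 600 nm was recorded.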
TDP-43 yeast inh: inhibitors of TDP-43 toxicity in yeast. TDP-43 expressing yeast growth rescue, BacTiter-Glo, 24 h. Potency, µM (titrated, usually from 46.1 µM), inactives show top-dose growth rescue (activation), actives largely listed as activators. 1.8% of 410,000 active. AID 652104; further: potency means the concentration at half of the fitted maximal effect; % of control where 0% means no effect; nearly all actives have a fitted effect of over 50% in size
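Yeast expressing TDP-43 (pregrown in raffinose, seeded at OD600=0.02 in galactose medium) exposed to compounds 24 hr at 30 deg C. Growth read by BacTiter-Glo luminescence; rescue of toxicity appears as increased signal.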
aSyn yeast inh: inhibitors of alpha-synuclein toxicity in yeast; 0.14% of 370,000 active; Yeast expressing alpha-synuclein, growth rescue, BacTiter-Glo, 24 h; Potency, µM (doses to about 46.1 µM), inactives show top-dose growth rescue (activation), most hits filed as activators; further: potency means the concentration at half of the fitted maximal effect; % of control where 0% means no effect; nearly all actives have a fitted effect of over 65% in size
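Galactose-induced alpha-syn yeast (OD600=0.02, raffinose-pregrown) + pinned cpd, 24 hr, 30 deg C; growth by BacTiter-Glo luminescence. Growth restoration scores as activation.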
IDH1 R132H inh: human IDH1 R132H inhibition; AID 602179; IDH1-R132H enzyme, NADPH consumption, diaphorase/resazurin fluorescence; 0.093% of 390,000 active; Potency, µM (doses to about 76.6 µM), for inactives: top-dose activity change, negative = inhibition, hits mostly inhibitors; further: potency means the concentration at half of the fitted maximal effect; on the % scale 0 is the no-effect control and ±100 the full control effect; nearly all actives have a fitted effect of over 65% in size
Target sequence (O75874 whole entry R132H, stated change not applied): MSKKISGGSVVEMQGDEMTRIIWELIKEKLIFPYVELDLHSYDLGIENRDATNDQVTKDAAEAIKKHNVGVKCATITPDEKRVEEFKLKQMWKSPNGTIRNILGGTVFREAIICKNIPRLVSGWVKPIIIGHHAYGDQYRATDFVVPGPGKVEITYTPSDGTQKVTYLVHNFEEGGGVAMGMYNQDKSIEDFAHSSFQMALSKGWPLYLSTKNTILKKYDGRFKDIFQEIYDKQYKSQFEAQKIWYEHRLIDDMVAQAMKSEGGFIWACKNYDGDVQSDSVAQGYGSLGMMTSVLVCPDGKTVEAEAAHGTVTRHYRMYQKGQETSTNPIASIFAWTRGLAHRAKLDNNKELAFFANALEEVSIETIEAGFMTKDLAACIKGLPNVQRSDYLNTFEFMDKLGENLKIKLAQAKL
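IDH1-R132H (0.5 ug/mL dispensed) in pH 7.5 Tris buffer was preincubated 30 min with compound, then given a substrate mix of 0.016 mM NADPH and 2 mM alpha-KG for 80 min at room temperature; remaining NADPH was read by diaphorase/resazurin fluorescence.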
Abeta yeast res: restores growth of yeast expressing A-beta42 peptide; yeast expressing A-beta42, growth rescue, OD600, 48 h; response scale: 0% DMSO, 100% iron-clioquinol control; Potency, µM (series often up to 46.1 µM), most hits filed as activators; 0.063% of 410,000 active; AID 1347071; further: potency means the concentration at half of the fitted maximal effect; nearly all actives have a fitted effect of over 55% in size
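Growth rescue measured by 600 nm absorbance after 48 h yeast culture at 30 C with compound. Values normalized between DMSO and an equimolar ferric chloride plus clioquinol control.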
IDH1 autofl: autofluorescence interference, mutant IDH1 hit counter-screen. shares compounds with IDH1 R132H inh. Resorufin detection reagent fluorescence interference, cell-free. inhibition of signal, % at 51.2 µM. 750 tested, under 10 active. AID 623980;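 further: 0% = wells with normal resorufin and full inhibition = wells lacking resorufin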
WT IDH1 inh: wild-type IDH1 (human) inhibition counterscreen | shares compounds with IDH1 R132H inh | WT IDH1 enzyme, NADPH diaphorase/resazurin fluorescence | Potency, µM (series often up to 115 µM), without a hit: top-dose activity change, negative = inhibition, usual class: inhibitors | 9% of 750 active;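 further: potency means the concentration at half of the fitted maximal effect; 0% = full WT IDH1 enzyme control and full inhibition = no enzyme wells; nearly all actives have a fitted effect of over 55% in size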
Target sequence (O75874 whole entry, looked up): as the sequence (O75874 whole entry R132H, stated change not applied) above, with H132R counted along it
IDH1 R132H conf: confirmation of human mutant IDH1 inhibitors; shares compounds with IDH1 R132H inh; IDH1 R132H enzyme, NADPH diaphorase/resazurin fluorescence; Potency, µM (highest dose often 76.6 µM), without a hit: top-dose activity change, negative = inhibition, hits mostly inhibitors; 83% of 750 active; AID 624002; further: potency means the concentration at half of the fitted maximal effect; nearly all actives have a fitted effect of over 50% in size
Numbers without * were called inactive; i = inactive; ? = inconclusive; . = no result given. An excerpt weighted towards active compounds, which were near 2% of everything screened. Unless noted, the call rests on the fitted dose curve; in most records, active means well fitted curve in the direction sought with a large enough effect; inconclusive means small, poorly fitted or top-dose-only effect, or another doubt; inactive means no such curve, though single readings can be large; an effect the other way counts as inactive or inconclusive.

SMILES	LDHA block	FUS suppressor	TDP-43 yeast inh	aSyn yeast inh	IDH1 R132H inh	Abeta yeast res	IDH1 autofl	WT IDH1 inh	IDH1 R132H conf
O=C(NC1CCCC1)C(c1ccccc1)N(Cc1ccco1)C(=O)Cc1cccs1 (stereo not given)	-4	i	0%	1%	?	?	-5	2%	28µM*
CC/C(=C\C1CCCCC1)C(NP(=O)(c1ccccc1)c1ccccc1)c1ccccc1 (stereo not given)	11	?	-13%	-47%	28µM*	i	-7	1%	22µM*
COC(=O)c1c(NC(=O)c2nc(SCc3ccc(F)cc3)ncc2Cl)sc2c1CCCC2	-4	i	8%	.	-9%	i	.	.	.
COc1ccc(Nc2nc(N)c(C(=O)c3ccc(Br)cc3)s2)cc1OC	-1	.	.	.	.	.	.	.	.
O=C1CCSC2(C(=O)N(Cc3ccc(F)cc3)c3ccccc32)N1c1ccc(F)c(F)c1 (stereo not given)	-2	?	?	.	40µM*	i	-5	-7%	14µM*
O=C(COC(=O)C1(c2ccc(F)cc2)CCCC1)NCc1ccc2c(c1)OCO2	-8	i	?	8%	6%	i	.	.	.
CCCOc1ccccc1C(=O)N(Cc1ccc(C)cc1)C1CCS(=O)(=O)C1 (stereo not given)	8	.	.	.	.	.	.	.	.
O=C(N/N=C/c1ccc([N+](=O)[O-])o1)C(O)c1ccccc1 (stereo not given)	2	i	24%	1%	1%	i	.	.	.
CC1CCc2c(sc3nc(C(C)(C)C)nc(N4CCN(C(=O)CCl)CC4)c23)C1 (stereo not given)	-3	?	.	-71%	41µM*	i	-4	45µM*	3.2µM*
O=S(=O)(Nc1ccc(S(=O)(=O)Nc2nccs2)cc1)c1ccc(Br)cc1	-3	i	-22%	2%	?	i	2	8%	40µM*
Cc1c(C(=O)NCc2ccccc2Cl)sc2ncnc(N(C)C3CCCCC3)c12	-7	i	?	.	1%	i	.	.	.
O=C1CCSC2(C(=O)N(Cc3ccc(F)cc3)c3ccccc32)N1c1cccc(F)c1 (stereo not given)	-1	?	?	.	28µM*	i	-1	-17%	?
C[N+](C)(CCCCC(=O)O)C[Si](C)(C)C	5	.	.	.	.	.	.	.	.
O=C(NC1CCCCC1)C(c1ccc(F)cc1)N(C(=O)c1cccs1)c1ccc2c(c1)OCO2 (stereo not given)	6	i	-26%	1%	?	i	0	-9%	7.9µM*
Cc1cc(C)c(C#N)c(SCc2[nH]nc3c2C(c2ccc(F)cc2)C(C#N)=C(N)O3)n1 (stereo not given)	-4	i	-2%	-4%	?	i	7	?	32µM*
CN1CCN(C(c2ccccn2)c2cc(Cl)c3cccnc3c2O)CC1 (stereo not given)	8	i	-61%	?	-16%	i	.	.	.
COc1ccc(-c2nc(CN3CCC(C(=O)NCc4ccc(F)cc4)CC3)c(C)o2)cc1OC	-13	i	2%	.	-10%	i	.	.	.
COCCNC(=O)c1csc(Nc2cccc3ccccc23)n1	7	i	28%	0%	8%	i	.	.	.
CCN1CCN(c2cc(C(=O)O)c3cc(NC(=O)C(C)C)ccc3n2)CC1	-19	.	.	.	.	.	.	.	.
c1ccc(C2=Nn3c(nnc3-c3cc(-c4ccccc4)n[nH]3)SC2)cc1	0	i	12%	-6%	?	i	-13	?	20µM*
COc1cc(Cl)c(C)cc1NC(=O)c1ccc2c(SCC(=O)O)c3c(nc2c1)CCCC3	-8	i	2%	11%	?	i	5	?	28µM*
Cc1ccc(-n2c(=O)c3c(C)c(C(=O)N(C)C)sc3n(Cc3ccccc3C)c2=O)cc1C	1	i	-1%	.	?	i	-5	2%	22µM*
COc1ccc(-c2c3c(nc4sc5c(=O)[nH]c(C)nc5c24)CCC3)cc1	3	i	15%	5%	21µM*	i	-6	-4%	7.1µM*
Cc1cc(=O)[nH]c(SCC(=O)Nc2ncc(S(=O)(=O)c3ccc([N+](=O)[O-])cc3)s2)n1	2	i	-6%	0%	?	i	4	?	-17%
COC(=O)c1ccc(COc2ccccc2C#N)cc1	1	.	.	.	.	.	.	.	.
SMILES	LDHA block	FUS suppressor	TDP-43 yeast inh	aSyn yeast inh	IDH1 R132H inh	Abeta yeast res	IDH1 autofl	WT IDH1 inh	IDH1 R132H conf
O=C1ON=C(c2ccccc2[N+](=O)[O-])/C1=C/c1cccc([N+](=O)[O-])c1O	-17	i	1%	3%	0%	i	.	.	.
Cc1cccc(N2C(=O)CCSC23C(=O)N(Cc2ccc(F)cc2)c2ccccc23)c1 (stereo not given)	2	i	?	.	?	i	-2	-17%	20µM*
CCO[C@H]1OC(C(=O)NCc2ccccc2)=C[C@@H](c2ccc(C(F)(F)F)cc2)[C@@H]1CCCO	0	?	4%	?	3%	i	.	.	.
Cc1cccc(Nc2nnc(SCC(=O)N3CCOCC3)s2)c1C	-2	.	.	.	.	.	.	.	.
CCC[C@@H]1C[C@@]1(CCC)[C@@H](NP(=O)(c1ccccc1)c1ccccc1)c1ccc(C(=O)OC)cc1	0	?	-16%	1%	?	i	-3	-4%	22µM*
COc1ccccc1-c1cc(=O)c2cc(NS(=O)(=O)c3ccc(C)cc3)ccc2o1	-1	.	.	.	.	.	.	.	.
O=C(NC1CCCC1)C(c1ccco1)N(C(=O)c1ccco1)c1ccccc1 (stereo not given)	-2	i	5%	22%	?	i	-1	3%	40µM*
CCOC(=O)c1c(NC(=O)/C=C/C(=O)O)sc(C)c1-c1ccc(C)c(C)c1	-7	i	-10%	-64%	23µM*	i	-4	?	45µM*
O=C1NC[C@H](Cc2ccccc2)N(C[C@H]2CCCN2C[C@H](Cc2ccc(O)cc2)N2C[C@H](Cc3ccc(O)cc3)N(CC3CCCCCC3)C(=O)C2=O)C1=O	-9	i	20%	-3%	?	i	3	5%	16µM*
Cc1ccc(-n2ncnc2-c2cc3c(n(-c4ccccc4)c2=O)CC(C)(C)CC3=O)c(C)c1	-2	.	.	.	.	.	.	.	.
N#Cc1cccc2c1-c1ccccc1/C2=N/NC(N)=O	-5	i	16%	1%	6%	i	.	.	.
